Source: PubChem BioAssay AID651814 (National Center for Advancing Translational Sciences (NCATS), 2012)
About 590 (28%) of roughly 2,100 compounds were called active. Not shown: some 42% with an inconclusive outcome. The call rests on the fitted dose curve; in most records, active means well fitted inhibition curve with a large enough effect; inconclusive means small, poorly fitted or top-dose-only effect; inactive means flat fitted curve, though single readings scatter. The list shows a part of the results.

molecular target: DNA dC->dU-editing enzyme APOBEC-3F (Homo sapiens) (UniProt Q8IUX4); assay: qHTS for inhibitors of Vif-A3F interactions: Cherry picks; settings: HeLa A3F-eYFP + Vif (tagged APOBEC3F with the HIV-1 protein that degrades it), eYFP fluorescence, 24 h; further: nearly all actives have a fitted effect of over 70% in size;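 on max response: % of control where 0% means no effect; active compounds raise eYFP fluorescence by blocking Vif-driven A3F loss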
Sequence (Q8IUX4 whole entry, looked up): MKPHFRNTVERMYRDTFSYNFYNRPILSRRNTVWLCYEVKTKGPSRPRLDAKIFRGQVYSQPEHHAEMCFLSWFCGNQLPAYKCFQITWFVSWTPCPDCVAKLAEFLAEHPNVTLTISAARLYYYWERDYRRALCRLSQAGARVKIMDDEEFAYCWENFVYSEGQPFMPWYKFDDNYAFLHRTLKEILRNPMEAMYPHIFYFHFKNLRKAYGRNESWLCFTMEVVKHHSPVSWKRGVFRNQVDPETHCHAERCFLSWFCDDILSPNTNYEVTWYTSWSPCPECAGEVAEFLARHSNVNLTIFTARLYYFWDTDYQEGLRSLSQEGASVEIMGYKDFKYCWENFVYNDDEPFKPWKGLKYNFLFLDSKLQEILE
From the text: The recent discovery and characterization of host restriction factors, which provide a potent defense to invading retroviruses, has provided new targets for antiviral drug development. APOBEC3G (A3G) and APOBEC3F (A3F) are potent cytidine deaminases that block HIV-1 replication; HIV-1 expresses the Vif protein, which counteracts A3G and A3F by binding to them and inducing their proteasomal degradation. The Vif-A3G and Vif-A3F interactions provide two potential targets for development of small molecules which can interfere with the ability of Vif to degrade A3G or A3F. […] To identify inhibitors that can interfere with Vif mediated degradation of A3G and A3F, we have developed Hela cell lines that stably express A3G or A3F tagged with eYFP at the C-terminal end (A3G-eYFP or A3F-eYFP, respectively) and Vif. In the absence of an inhibitor, Vif induces degradation of A3G-eYFP and A3F-eYFP, and the cells are not fluorescent. In the presence of an inhibitor, it is expected that Vif will be unable to degrade A3G-eYFP and/or A3F-eYFP, resulting in an increase in yellow fluorescence. In this assay, Vif A3F was screened against the cherry picks ordered from the MLSMR. NIH Chemical Genomics Center [NCGC] NIH Molecular Libraries Probe Centers Network [MLPCN] MLPCN Grant: MH093245 Assay Submitter (PI): Vinay Pathak, National Cancer Institute
A3F-Vif cells were harvested from T225 flask and resuspended in phenol free OPTI-MEM medium with 5% FBS. Then 5 uL of 140,000 cells/mL resuspended cells was dispensed into each well of low base Aurora COC 1,536-well plates (black walled, clear bottom) using a Multidrop Combi dispenser. After overnight culture at 37 deg C with 5% CO2, a total of 23 nL of compounds at 5 selected concentrations from the NPC or positive control (2 mM stock of MG132) in DMSO was transferred to each well of the assay plate using a pintool (Kalypsys, San Diego, CA), and the plates were further incubated at 37 deg C with 5% CO2 for 24 hours. After that, the plates were measured on Acumen Explorer (TTP Lab Tech). The fluorescence was detected by 488 nm/Ex and […].
Potency means the concentration at half of the fitted maximal effect.

SMILES | Potency | max response
Nc1ccc2c3c(cccc13)-c1ccccc1-2 | 4.11 µM (active) | 
CC(C)c1ccc(N2C(=O)NC(=O)/C(=C\C=C\c3ccco3)C2=O)cc1 | 17.7 µM (active) | 
Cc1cccc(CN2CCCC(C(=O)c3cccc(OC(C)C)c3)C2)n1 (stereo not drawn) |  | 3.61% (inactive)
CC(=O)OC1C2(CC3N4C(=O)C5(CO)SSC4(CC31O)C(=O)N5C)OC(C)C(C)(C)C2=O (stereo not drawn) | 6.27 µM (active) | 
O=c1c2ccccc2nc(/C=C/c2ccc([N+](=O)[O-])o2)n1-c1ccc(O)cc1 | 12.5 µM (active) | 
Cc1cccc(-n2c(/C=C/c3c(C)[nH]c4ccccc34)nc3ccccc3c2=O)c1 | 20.6 µM (active) | 
Cc1ccc(N2C(=O)NC(=O)/C(=C\C=C\c3ccco3)C2=O)cc1C |  | -16.6% (inactive)
CN1CCN(c2ccc(/C=C3\C(=O)NC(=S)N(c4cccc(Br)c4)C3=O)o2)CC1 | 18.4 µM (active) | 
CN1C(=O)C(=Cc2ccc(N3CCCCC3)o2)C(=O)N(C)C1=S | 5.17 µM (active) | 
Cc1cc(N2CCCC2)ccc1C=C(C#N)C#N | 7.31 µM (active) | 
O=c1[nH]c(CN2CC=C(c3ccccc3)CC2)nc2scc(-c3ccccc3)c12 | 18.4 µM (active) | 
CN1/C(=C\C=C2C(=O)NC(=O)NC2=O)C(C)(C)c2ccccc21 |  | -9.38% (inactive)
CC/C(=N\NC(=O)c1ccccc1O)c1c(O)n(Cc2ccccc2)c(=O)[nH]c1=O |  | -28.7% (inactive)
CCC(C)N1C(=O)/C(=C\c2ccc(N3CCCCCC3)cc2)C(=O)NC1=S (stereo not drawn) |  | -14.3% (inactive)
ClCCN(CCCl)c1ccc(C=Cc2ccncn2)cc1 |  | -17% (inactive)
CCN(CC)c1ccc(N=Cc2c(O)n(Cc3ccccc3)c(=O)[nH]c2=O)cc1 | 3.26 µM (active) | 
Cc1ccccc1-n1c(/C=C/c2ccc(N(C)C)cc2)nc2ccccc2c1=O | 3.26 µM (active) | 
O=c1[nH]c(=O)n(Cc2ccccc2Cl)c(O)c1/C=C1/C=CC=N1 | 9.2 µM (active) | 
O=c1nc(/C=C/c2ccc(Cl)cc2Cl)cc(C(F)(F)F)[nH]1 |  | -25.1% (inactive)
O=C1NC(=O)N(c2ccc3c(c2)OCO3)C(=O)/C1=C/c1ccc(N2CCCCC2)o1 | 23.1 µM (active) | 
CN1C(=O)C(=Cc2ccc(N3CCOCC3)o2)C(=O)N(C)C1=O | 18.4 µM (active) | 
O=C1NC(=O)N(c2ccc3c(c2)OCO3)C(=O)/C1=C\c1ccc(N2CCCCC2)o1 | 18.4 µM (active) | 
CCN(CC)c1ccc(N=Cc2c(O)n(CCC3=CCCCC3)c(=O)[nH]c2=O)cc1 | 3.66 µM (active) | 
CN1C(=O)C(=Cc2ccc(N3CCOCC3)o2)C(=O)N(C)C1=S | 23.1 µM (active) | 

SMILES | Potency | max response
O=C(Cc1ccccc1)c1ccccn1 | 17.7 µM (active) | 
CCN(CC)c1ccc(/C=C2\C(=O)NC(=S)N(C)C2=O)o1 | 14 µM (active) | 
CN1C(=O)/C(=C\c2ccc(N3CCCCC3)o2)C(=O)NC1=S | 14 µM (active) | 
CCCCNC(=O)/C(C#N)=c1\s/c(=C\c2ccccc2OC(F)F)c(=O)n1CCCOC | 16.4 µM (active) | 
CCCCCn1c(NC(=O)c2ccco2)c(C(=O)OCC)c2nc3ccccc3nc21 | 15.8 µM (active) | 
CCN(CC)c1ccc(C=C2C(=O)N(C)C(=S)N(C)C2=O)o1 | 3.96 µM (active) | 
CC(C)CCCn1c(O)c(/C=C2/C=CC=N2)c(=O)[nH]c1=O | 18.4 µM (active) | 
CN1C(=O)/C(=C/c2ccc(N3CCCCCC3)o2)C(=O)NC1=S | 12.5 µM (active) | 
O=Cc1c(C(=O)O)n(Cc2ccc(Cl)cc2)c2ccccc12 | 20.6 µM (active) | 
COc1ccccc1-n1c(/C=C/c2ccc(O)cc2)nc2ccccc2c1=O |  | -0.327% (inactive)
Cc1cc(/C=C2\C(=O)NC(=O)N(c3ccc(Br)cc3)C2=O)c(C)n1C |  | -6.73% (inactive)
CN(C)c1ccc(/C=C/C=C2/C(=O)NC(=O)N(c3ccccc3)C2=O)cc1 | 16.4 µM (active) | 
O=C1NC(=O)N(Cc2ccc(F)cc2)C(=O)/C1=C\c1ccoc1 |  | -24.2% (inactive)
CCCCn1c(O)c(C(=O)/C=C/c2c[nH]c3ccccc23)c(=O)[nH]c1=O | 12.5 µM (active) | 
Cc1nn(Cc2ccccc2)c(C)c1C(=O)OCC(=O)Nc1ccccc1SCC#N | 14 µM (active) | 
COc1cc(C2C(C#N)=C(N)Oc3cc(O)ccc32)cc(OC)c1OC (stereo not drawn) | 1.98 µM (active) | 
O=C1NC(=O)N(Cc2ccc(F)cc2)C(=O)/C1=C\C=C\c1ccco1 |  | -29.5% (inactive)
CCS(=O)(=O)N1N=C(c2cccc(NS(C)(=O)=O)c2)CC1c1ccccc1 (stereo not drawn) | 23.1 µM (active) | 
Cc1ccc(/C=C2/C(=O)NC(=O)N(CCc3ccc(F)cc3)C2=O)s1 |  | -13.3% (inactive)
COC(=O)C1=C(C)N(Cc2ccco2)C(=O)/C1=C\c1ccc(N(C)C)cc1 | 13 µM (active) | 
Cc1ccc(CNC(=O)c2ccccc2NC(=O)c2nsc3ccccc23)cc1 | 20.6 µM (active) | 
COCCNC(=O)c1c(NC(=O)c2ccc(Br)o2)n(Cc2ccccc2)c2nc3ccccc3nc12 |  | -6.71% (inactive)
O=C1NC(=S)SC1=Cc1ccc(N(CCCl)CCCl)cc1 | 14 µM (active) | 
CC1=CC(=Cc2sc3ccccc3[n+]2C)C=C(C)O1 | 5.17 µM (active) | 
